Reference: PubChem BioAssay AID1476 (National Center for Advancing Translational Sciences (NCATS), 2009)
Several values for one entry are separate records, joined by “and”; a condition that tells them apart may be missing. Identical values can stand only once. Screen size: about 200,000 compounds; about 4,500 (2.2%) were called active. Inconclusive results (about 12%) are left out. This is one part of a sample in which actives are shown more often than they occur. A structure can be active in one record and inactive in another. A number with no mark means an inactive call. The call rests on the fitted dose curve; in most records, active means well fitted inhibition curve with a large enough effect; inconclusive means small, poorly fitted or top-dose-only effect, or effect the other way; inactive means flat fitted curve, though single readings scatter.

These compounds were tested against Cruzipain (Trypanosoma cruzi) (UniProt P25779) (assay: qHTS Assay for Promiscuous and Specific Inhibitors of Cruzain (without detergent)). Conditions: purified cruzain, Z-FR-AMC fluorescence, no detergent.
Summary of the method: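 Purified cruzain at 1.5 nM, pre-incubated 15 min with compound at room temperature in 100 mM sodium acetate pH 5.5, 5 mM DTT, 0.00005% Triton X-100. Reaction started with 2 uM Z-FR-AMC; AMC fluorescence increase over 60 s gives rate.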
Further: nearly all actives have a fitted effect of over 40% in size.
Potency means the concentration at half of the fitted maximal effect.
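Wherever max response, negative = inhibition is given: plate controls were enzyme without inhibitor for no effect and buffer without enzyme for full effect.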

Sequence of Cruzipain (Trypanosoma cruzi) (P25779 123-467 limits assumed): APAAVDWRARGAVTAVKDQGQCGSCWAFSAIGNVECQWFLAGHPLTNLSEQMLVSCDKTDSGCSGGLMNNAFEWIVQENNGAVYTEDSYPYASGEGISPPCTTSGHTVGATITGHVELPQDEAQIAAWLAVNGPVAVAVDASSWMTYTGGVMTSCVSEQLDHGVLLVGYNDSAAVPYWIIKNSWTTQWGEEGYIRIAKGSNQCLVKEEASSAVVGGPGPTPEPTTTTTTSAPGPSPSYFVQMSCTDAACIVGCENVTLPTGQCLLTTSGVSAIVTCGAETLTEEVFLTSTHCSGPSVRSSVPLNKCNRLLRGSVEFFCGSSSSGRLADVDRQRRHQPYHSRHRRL

| SMILES | max response, negative = inhibition [%] | Potency |
| --- | --- | --- |
| O=C(CCn1c(=O)c2sccc2n(Cc2ccc(F)cc2)c1=O)NCc1ccc2c(c1)OCO2 | 2.68 |  |
| CCCOC(=O)c1c(NC(=O)c2cc3nc(-c4ccc(OC)cc4)cc(C(F)(F)F)n3n2)sc2c1CCCC2 | 3.32 |  |
| CCc1cccc(C)c1NS(=O)(=O)c1c(C)nc2sccn2c1=O | 1.11 |  |
| Cc1[nH]c2ccccc2c1C(=O)COC(=O)C(C)C | 3.26 |  |
| COc1cccc(Cn2c(SCc3ccc(C(=O)N4CCCCC4)cc3)nc3ccncc32)c1 | 12.2 |  |
| c1ccc(Nc2nc(N3CCOCC3)c3ccccc3n2)cc1 |  | 12.6 µM (active) |
| CCn1c(=O)cc(OCC(=O)Nc2cc(Cl)c(OC)cc2OC)c2ccccc21 | 0.57 |  |
| COc1ccccc1NC(=O)CN1C(=O)c2ccccc2Sc2ccc(C(=O)N3CCCC3)cc21 | 4.29 |  |
| COc1ccc(NS(=O)(=O)c2cc3c4c(c2)CC(=O)N4CCC3)cc1Cl | -28.2 |  |
| Cc1ccc(C(=O)c2c(NC(=O)c3ccccc3)sc(C)c2C)cc1 | -26.9 |  |
| O=C(Nc1cccc([N+](=O)[O-])c1)c1ccc2c(c1)OCO2 | 4.82 |  |
| COC(=O)Cc1nc2ccccc2[nH]1 | -1.4 |  |
| Cc1cc(C)n(-c2c(F)c(F)c(COC(=O)c3ccccc3)c(F)c2F)n1 | 2.62 |  |
| c1ccc(CSc2ncnc3c2sc2nc(N4CCOCC4)c4c(c23)CCCC4)cc1 |  | 3.16 µM (active) |
| COc1ccc(-c2c(C)cc3oc(=O)cc(-c4ccccc4)c3c2C)cc1F |  | 39.8 µM (active) |
| O=C(c1cc2sccc2n1Cc1ccc(F)cc1)N1CCc2ccccc21 |  | 25.1 µM (active) |
| Cc1ccccc1NC(=O)Cn1c(=O)n(CC2CCC(C(=O)NCCc3ccccc3)CC2)c(=O)c2ccccc21 (centres undefined) | 3.54 |  |
| Cc1cccc2c1-c1sc(C(=O)Nc3ccc(F)cc3F)cc1CO2 | -26.4 |  |
| CCCN(CCC)CCCNC(=O)Cn1cc2c(n1)-c1c(oc(C(=O)N3CCCC3)c1C)CC2 | 2.15 |  |
| Cc1ccc(Oc2ccc3c(c2)C(=O)N(c2cccc4cccnc24)C3=O)cc1 |  | 25.1 µM (active) |
| O=C(/C=C/c1ccco1)Nc1ccc(Oc2ccccc2)cc1 | -5.89 |  |
| CCOC(=O)c1c(SCC(=O)Nc2cccc(C)c2C)nc(=O)[nH]c1C | 4.55 |  |

| SMILES | max response, negative = inhibition [%] | Potency |
| --- | --- | --- |
| COc1ccc(CNC(=O)c2cc3c(=O)[nH]c4ccccc4c3s2)cc1 | -0.0351 |  |
| CCOC(=O)c1ccc(NC2=CC(c3ccc(OCC)cc3)N(c3ccc(C(=O)OCC)cc3)C2=O)cc1 (centres undefined) | -9.29 |  |
| COc1ccc(-c2oc3cc(OC)ccc3c2C(=O)c2ccc(C#N)cc2)cc1 |  | 12.6 µM (active) |
| Cc1ccc(-c2nn(CCC(=O)Nc3ccc(Cl)c(Cl)c3)c(=O)c3ccccc23)cc1 | -2.75 |  |
| CCCc1cc(-c2nc(-c3ccc(C)cc3)cs2)ccn1 | 13.4 |  |
| Cc1sc(NC(=S)NC(=O)c2cccs2)nc1-c1ccc(CC(C)C)cc1 |  | 10 µM (active) |
| Cc1ccc(NC(=O)C2CCCN2S(=O)(=O)c2cccc3cccnc23)c(C)c1 (centres undefined) | -5.43 |  |
| COc1cc(C(=O)NCC(c2ccc(Cl)cc2)N2CCOCC2)cc(OC)c1OC (centres undefined) | 9.67 |  |
| Cc1nn(-c2ccc(N3CCCCC3)nn2)c(C)c1CCC(=O)NCc1ccccc1F | -5.41 |  |
| S=c1nccc(-c2cc(Cl)sc2Cl)[nH]1 |  | 12.6 µM (active) |
| Cc1cccc(-c2nc(SCc3ccc(Br)cc3)n3[nH]c(=O)cc3n2)c1 | -2.63 |  |
| CNC(=S)N/N=C/c1ccc(OCc2ccccc2)c(Br)c1 |  | 25.1 µM (active) |
| O=C(COc1ccccc1Cl)Nc1ccc2nc(SCC(=O)N3CCCC3)sc2c1 | -3.05 |  |
| Oc1ccc(O)c2c(O)cccc12 |  | 12.6 µM (active) |
| COc1ccc(C(=O)NNS(=O)(=O)c2ccc(C)cc2)cc1 | -9.3 |  |
| COc1cc2c(cc1/C=C1/NC(=O)N(c3ccccc3)C1=O)OCO2 | -27.8 |  |
| CCOc1ccc(NC(=O)CSc2nc3ccccc3c(=O)n2Cc2cccs2)cc1 | -21.1 |  |
| COc1ccc(NC(=O)CSc2nccn2Cc2ccc3c(c2)OCO3)cc1 | -5.6 |  |
| COc1ccc(CCNc2nc(-c3ccc(Cl)cc3)cc(C(F)(F)F)n2)cc1OC | -3.01 |  |
| Cc1nn2c(=O)cc(COC(=O)CNC(=O)c3ccc(F)cc3)nc2s1 | -12.1 |  |
| O=C(O)c1ccc(Nc2nc(-c3ccccc3)c3cc(Br)ccc3n2)cc1 | 27.1 |  |
| O=S(=O)(Nc1ccc2nc(-c3cccc(Cl)c3)oc2c1)c1ccccc1 | 5.84 |  |

| SMILES | max response, negative = inhibition [%] | Potency |
| --- | --- | --- |
| Cc1cc(Cl)ccc1NC(=O)Cc1ccc(NC(=O)N2CCCCc3ccccc32)cc1 | 8.39 |  |
| CCn1cc(C(=O)NCc2ccc(C)cc2)c(=O)c2cc(S(=O)(=O)N3CCc4ccccc4C3)ccc21 | -8.13 |  |
| Cc1ccc(-c2cc(C(=O)N/N=C/C=C/c3ccco3)c3ccccc3n2)cc1C |  | 25.1 µM (active) |
| Cc1c(Cl)cccc1NC(=O)C1CCCN(C(=O)c2cnn(-c3ccccc3)c2-n2cccc2)C1 (centres undefined) | 17.7 |  |
| Cc1ccc(NC(=O)CSc2nnc3[nH]c(=O)cc(C)n23)cc1Cl | -3.39 |  |
| COc1cc(OC)c(N(C)C(=O)c2cc3c(=O)oc4ccccc4c3s2)cc1Cl | 6.95 |  |
| COCCNc1ncnc2c1c(-c1ccccc1)cn2-c1ccc(C)c(Cl)c1 | 6.98 |  |
| Cc1ccccc1NC(=O)Cn1c(=O)n(CCc2ccccc2)c(=O)c2ccccc21 | -10.6 |  |
| COc1ccccc1N1CCN(c2ncnc3onc(-c4cccc(Cl)c4)c23)CC1 | 9.06 |  |
| CC1=C(C(=O)OCc2ccc(C)cc2)C(c2ccccc2Cl)CC(=O)N1 (centres undefined) | 4.48 |  |
| Cc1ccc(O)c(NC(=O)COc2cc(C)ccc2C)c1 |  | 31.6 µM (active) |
| Cc1ccc2oc(=O)c3cnn(CC(=O)N4CCN(c5cccc(Cl)c5)CC4)c3c2c1 | -11.7 |  |
| COc1ccc(C)cc1Nc1nc(-c2c(C)[nH]c3ccccc23)cs1 |  | 25.1 µM (active) |
| COc1cccc(CNC(=O)c2ccc3c(c2)sc2nc(-c4cccc(OC)c4)cn23)c1 | -4.99 |  |
| CC(C)c1ccc2c(c1)c(SC(C)(C)C)c(CC(C)(C)C(=O)O)n2Cc1ccc(Cl)cc1 | 1.55 | 7.94 µM (active) |
| O=C(Nc1nnc(S(=O)(=O)N2CCCCCC2)s1)c1cccc(Br)c1 | 6.01 |  |
| CC(Sc1nc2ccccc2c(=O)n1Cc1ccco1)C(=O)c1ccccc1 (centres undefined) | -8.72 |  |
| N#Cc1nc(/C=C/c2ccc(F)cc2)oc1NC1CCCCC1 | -7.33 |  |
| COc1cc2c(=O)c(S(=O)(=O)c3ccc(C(C)C)cc3)cn(Cc3ccccc3C)c2cc1OC | 19.9 |  |
| Cc1nc2nc(SCC(=O)NCc3ccco3)nn2c(C)c1Cc1ccccc1 | -3.94 |  |
| Cc1nn(Cc2ccc(F)cc2)c(C)c1NC(=O)c1cc(CC(C)C)on1 | 2.49 |  |
| Fc1ccc(CN2CCc3nc(Nc4ccccc4)ncc3C2)cc1F | -18.7 |  |

| SMILES | max response, negative = inhibition [%] | Potency |
| --- | --- | --- |
| Cc1c(Br)c([N+](=O)[O-])nn1CC(=O)Nc1sc2c(c1C(=O)OC(C)C)CCC(C)C2 (centres undefined) |  | 15.8 µM (active) |
| Cc1ccc(NC(=O)NC(C)c2c(-n3cccc3)sc(C)c2C)c(C)c1 (centres undefined) | -10.8 |  |
| Cc1ccc(C)n1-c1nnc(N2CCC(C(=O)NCc3ccc(F)cc3)CC2)s1 | 5.22 |  |
| COc1ccc(Cn2c(C(=O)O)c(CNCCc3cccs3)c3ccc(OC)cc32)cc1 | -3.19 |  |
| Cc1cc(C)cc(OCc2nnc(SCC(=O)Nc3ccccc3)o2)c1 | 4.82 |  |
| O=C(C(=O)N1CCc2ccccc2C1)N1CCc2ccccc2C1 | -0.495 |  |
| Cc1ccc(-n2c(C)cc(/C=N\NC(=O)CC(=O)NC(C)C)c2C)cc1 | -4.29 |  |
| OC(COc1ccc2c(c1)CCC2)CN1CCN(c2cccc(Cl)c2)CC1 (centres undefined) | 1.52 |  |
| CCCc1cc(=O)[nH]c(SCC(=O)c2cc(C)n(CCC)c2C)n1 | -4.28 |  |
| COc1ccc(Cn2ccnc2SCC(=O)NCc2ccco2)cc1 | -5.79 |  |
| COc1ccc(C(=O)Nc2onc3c2CCCC3)cc1 | -6.11 |  |
| Cc1ccc(/C=N/NC(=O)CSc2nc3ccccc3o2)cc1 | -9.67 |  |
| CCOC(=O)c1cccc(NS(=O)(=O)c2cc(-c3cnc(C)o3)ccc2OC)c1 | 1.23 |  |
| O=C(O)c1ccc(Cn2c(SCc3ccc(F)cc3)nc3ccncc32)cc1 | 2.53 |  |
| Oc1c(Cl)cc(Cl)c(Cl)c1Cc1c(O)c(Cl)cc(Cl)c1Cl | -18.2 | 31.6 µM (active) and 25.1 µM (active) |
| COc1cc2nc(NCC(C)c3ccccc3)n3nc(-c4ccccc4)nc3c2cc1OC (centres undefined) | 5.17 |  |
| Clc1ccc(-c2nnc(SCc3nc4ccccc4s3)o2)cc1 | -6.5 |  |
| COc1ccccc1CNC(=O)C(Cc1ccccc1)NS(=O)(=O)c1ccc2c(c1)oc(=O)n2C (centres undefined) | -15.4 |  |
| Cc1nc(SCC(=O)Nc2cc(C)on2)c2c(C)c(C)sc2n1 | -4.16 |  |
| COc1cc2c(cc1OC)C(C(C)C)=NC(C)(C)C2 |  | 20 µM (active) |
| Cc1ccc(CNC(=O)Cn2c(=O)ccc3cc(S(=O)(=O)N4CCCC4)ccc32)cc1 | -9.4 |  |
